# Experimental data: PubChem BioAssay
# Values joined by “and” are separate entries in the source; they are usually repeats but may differ in a detail not shown here. Identical values can stand only once. Active and inactive are the calls of the source. Unless noted, how the calls were made is not given here.
# What was measured:
# [1] = hESC survival regulators, cell-based (AID 493140); conditions: human embryonic stem cell survival screen; stronger effect = higher value;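 further: cells exposed to compounds for four days before counting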
# [2] = liver-stage malaria parasite growth inhibition, primary screen, cell-based, HepG2, luciferase luminescence, HepG2 viability (AID 624349; in the data active means parasite load remaining mostly below about 12%, no sharp cut-off; inactive means mostly above about 10%;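 further: 100% = mean of DMSO negative control wells on the same plate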); conditions: P. berghei liver stage in HepG2, luciferase luminescence, concentration not given here; parasite load remaining: stronger effect = lower value; viability: measured here: HepG2 viability without parasites
# [3] = system: Hepatitis C virus NS3 helicase; assay: HCV NS3 helicase inhibitors, primary screen, biochemical, fluorescence polarization, LOPAC1280 library (AID 687035; in the data active means inhibition above about 37%); conditions: Purified HCV NS3 helicase, Cy5-dT15 ssDNA binding fluorescence polarization; stronger effect = higher value; concentration not given here
# [4] = Cy5 fluorescence quenching or enhancement artefacts, artefact control for HCV NS3 helicase inhibitor project, biochemical, LOPAC1280 (AID 687037); conditions: Cy5-DNA-NS3h complex fluorescence interference counterscreen
# [5] = stimulators of nuclear beta-catenin in C2C12, primary screen, imaging, WNT3A-conditioned medium, mouse C2C12, NPC library (AID 1117326; in the data active means nuclear beta-catenin stimulation mostly above about 4.2%, no sharp cut-off; inactive means mostly below about 10%); conditions: stronger effect = higher value
# [6] = stimulators of insulin release from INS-1E, primary screen, cell-based, 5 mM glucose, NPC library (AID 1117329;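 active means compound raises insulin release from rat beta cells at 5 mM glucose, no numeric limit stated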); conditions: rat INS-1E insulin secretion, at 10 µM, stronger effect = higher value
# [7] = growth inhibition of GSK3B-pretreated HCT116 cells – cell-based, CellTiter-Glo, 0.2 to 20 µM (AID 1117336;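 active means compounds lowering colon cancer cell viability after pretreatment blocking the GSK3B kinase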); conditions: HCT116 viability after GSK3B inhibitor, at 20 µM, stronger effect = higher value
# [8] = inhibition of endothelial tube formation, primary screen, imaging, VEGF stimulated, CD31 staining, tube area, NPC library (AID 1117340;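 active means compound that reduces growth-factor-driven endothelial tube area in a mixed cell culture, no cutoff stated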); conditions: VEGF-stimulated ADSC/ECFC co-culture, at 10 µM, stronger effect = higher value
# [9] = glucagon-like peptide 1 release enhancers, primary assay, NCI-H716 cell line, NPC library (AID 1117341;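 active means compound raises GLP1 secretion from the human gut endocrine cells, with no numeric limit stated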); conditions: NCI-H716 cells, at 10 µM, stronger effect = higher value
# [10] = HCT116 colon cancer cell growth inhibition, primary screen, CellTiter-Glo luminescence, NPC library (AID 1117342;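 active means compounds that lower survival of HCT116 colon cancer cells in the luminescence readout, no numeric limit stated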); conditions: at 20 µM (top of the series)
# [11] = CellTiter-Glo luminescent readout of SW480 viability loss, NPC library primary (AID 1117343;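 active means compounds that lower viability of the colon cancer cells in the luminescence readout, with no numeric limit stated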); conditions: CellTiter-Glo luminescence; at 20 µM (top of the series)
# [12] = decreased DLD-1 cellular survival, CellTiter-Glo luminescent readout, NPC compound collection, primary HTS (AID 1117346;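 active means compounds that lower survival of DLD-1 colon cancer cells in the luminescence readout, no cutoff given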); conditions: DLD-1 viability, CellTiter-Glo luminescence; at 20 µM (top of the series)
# [13] = system: Aerobactin synthetase IucA (Klebsiella pneumoniae, hypervirulent); assay: IucA enzyme inhibition, biochemical, LOPAC library, absorbance readout (AID 1346212); conditions: IucA enzyme assay, absorbance (OD) readout; stronger effect = lower value;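 tested at 8 µM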;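 further: 100% = no compound wells and 0% = no enzyme wells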
# [14] = survival rescue of mitochondrial mutant cells in low glucose, primary screen, MELAS cybrids, Rieske KO mouse fibroblasts, CellTiter-Glo (AID 1508586;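 active means mean z-score across replicates of 1.96 or higher in either the MELAS or the Rieske mutant cell line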;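 further: z relative to plate mean and SD of compound and empty wells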)
# [15] = molecular target: NAD(+) hydrolase SARM1 (Homo sapiens) (UniProt Q6SZW1); assay: SARM1 TIR NADase inhibitors, cell lysate, NAD-Glo luminescence (AID 1508614;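 active means compound whose remaining NAD level is above about 45 nM, limit read from the data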); conditions: SAM-TIR HEK293T lysate NADase, at 1 µM, stronger effect = higher value
# [16] = viability rescue of complex I mutant cybrids, primary screen, cell-based, galactose medium, ATP luminescence (AID 1645843;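 active means z-score of at least 1.8 in each of two replicates, scored against plate mean and spread of sample wells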;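 further: positive z means more ATP and so rescue of galactose-driven cybrid death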); conditions: complex I mutant cybrid cells, 72 h, stronger effect = higher value
# [17] = differential killing of epithelial or mesenchymal cells, primary screen, imaging, PC-3E GFP, TEM4-18 mCherry, co-culture (AID 1345086;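 active means compounds killing one labelled cell type while sparing the other, by normalised counts and ratio limits, not self-fluorescent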;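 on all read-outs here: cells exposed to compound for 72 h before imaging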;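 on red/green cell ratio (normalised): normalised mesenchymal count divided by normalised epithelial count so high means epithelial killing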); conditions: imaging cell counts, at 1 µM; for red/green cell ratio (normalised): actives lie on both sides
# [18] = sensitizers of A549 cells to miR-34 induction, primary screen, imaging, A549 dox-inducible miR-34, nuclei and caspase counts (AID 1347080;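 active means compounds whose cell count with miR-34 switched on is under 0.7 times the count with it off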); conditions: A549 miR-34 inducible, Hoechst nuclei count, 48 h
# [19] = measured here: epithelial PC-3E GFP cell survival
# [20] = measured here: mesenchymal TEM4-18 mCherry cell survival
# [21] = measured here: relative caspase fold change +Dox/-Dox
# [22] = measured here: total cells with miR-34 induction, stronger effect = lower value
# [23] = measured here: total cells without miR-34 induction
# Chain of NAD(+) hydrolase SARM1 (Homo sapiens) (Q6SZW1 whole entry, looked up): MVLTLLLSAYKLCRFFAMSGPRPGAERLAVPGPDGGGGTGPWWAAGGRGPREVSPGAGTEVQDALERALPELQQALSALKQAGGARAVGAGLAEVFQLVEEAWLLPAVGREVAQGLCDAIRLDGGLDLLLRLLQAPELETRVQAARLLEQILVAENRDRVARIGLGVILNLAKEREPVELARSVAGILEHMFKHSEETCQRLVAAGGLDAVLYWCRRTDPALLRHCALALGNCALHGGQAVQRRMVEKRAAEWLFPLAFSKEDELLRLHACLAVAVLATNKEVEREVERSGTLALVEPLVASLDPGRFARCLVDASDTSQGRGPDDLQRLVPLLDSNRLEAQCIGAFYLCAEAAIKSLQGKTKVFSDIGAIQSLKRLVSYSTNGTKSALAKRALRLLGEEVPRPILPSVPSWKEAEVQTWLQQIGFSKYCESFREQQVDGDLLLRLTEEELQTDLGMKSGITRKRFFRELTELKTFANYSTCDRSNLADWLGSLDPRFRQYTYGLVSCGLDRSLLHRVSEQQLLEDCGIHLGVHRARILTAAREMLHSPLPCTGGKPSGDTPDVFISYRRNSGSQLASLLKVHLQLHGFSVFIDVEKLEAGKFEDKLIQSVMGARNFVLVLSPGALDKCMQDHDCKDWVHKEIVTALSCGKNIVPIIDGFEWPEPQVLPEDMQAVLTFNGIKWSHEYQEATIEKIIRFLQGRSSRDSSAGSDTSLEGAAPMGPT
compound,measurement,setting,value
NCC1(CC(=O)O)CCCCC1,survival,[1],2.25 (inactive)
same,parasite load remaining,[2],131% (inactive) and 58.8% (inactive)
same,viability,[2],103% and 169%
same,inhibition,[3],-6% (inactive)
same,fluorescence ratio (interference),[4],1 (inactive)
same,nuclear beta-catenin stimulation,[5]; at 10 µM,1% (inactive)
same,nuclear beta-catenin stimulation,"[5]; stimulation, at 2 µM",2.1%
same,insulin secretion stimulation,[6],-1.1% (inactive)
same,viability decrease,[7],-8.75% (inactive)
same,tube area decrease,[8],20.1% (inactive)
same,GLP1 secretion stimulation,[9],-1.7% (inactive)
same,inhibition of viability,[10],-3.4% (inactive)
same,viability decrease (inhibition),[11],-3.2% (inactive)
same,viability decrease (inhibition),[12],-8.35% (inactive)
same,remaining activity,[13],98.6% (inactive)
same,z-score,"[14]; MELAS cybrid survival, CellTiter-Glo 48 h, stronger effect = higher value",0.467 (inactive) and -0.335 (inactive)
same,z-score,"[14]; Rieske KO mouse fibroblast survival, CellTiter-Glo 72 h",-0.399 and 0.119
same,remaining NAD,[15],10 nM (inactive)
same,z-score,[16],0.26 (inactive) and 0.88 (inactive)
O=c1n(Cl)c(=O)n(Cl)c(=O)n1Cl,nuclear beta-catenin stimulation,[5]; at 10 µM,-0.9% (inactive)
same,nuclear beta-catenin stimulation,"[5]; stimulation, at 2 µM",-0.3%
same,insulin secretion stimulation,[6],1.5% (inactive)
same,viability decrease,[7],-15.4% (inactive)
same,tube area decrease,[8],16.7% (inactive)
same,GLP1 secretion stimulation,[9],0.8% (inactive)
same,inhibition of viability,[10],13.9% (inactive)
same,viability decrease (inhibition),[11],11.6% (inactive)
same,viability decrease (inhibition),[12],-0.1% (inactive)
same,red/green cell ratio (normalised),[17],0.94 (inactive)
same,normalised cell number,[17]; [19],1.07
same,normalised cell number,[17]; [20],1
same,fold change,[18]; stronger effect = lower value,0.97 (inactive)
same,fold change,[18]; [21],1.18
same,cell count,[18]; [22],8670
same,cell count,[18]; [23],8940
same,remaining NAD,[15],10 nM (inactive)
CCCCC/C=C\C/C=C\C/C=C\C/C=C\CCCC(=O)NCC(=O)O,survival,[1],96.8 (inactive)
same,inhibition,[3],-1% (inactive)
same,fluorescence ratio (interference),[4],1 (inactive)
same,nuclear beta-catenin stimulation,[5]; at 10 µM,0.8% (inactive)
same,nuclear beta-catenin stimulation,"[5]; stimulation, at 2 µM",0.6%
same,insulin secretion stimulation,[6],2.2% (inactive)
same,viability decrease,[7],104% (active)
same,tube area decrease,[8],-12.4% (inactive)
same,GLP1 secretion stimulation,[9],5% (inactive)
same,inhibition of viability,[10],103% (active)
same,viability decrease (inhibition),[11],145% (active)
same,viability decrease (inhibition),[12],105% (active)
same,remaining activity,[13],101% (inactive)
same,fold change,[18]; stronger effect = lower value,0.935 (inactive) and 1.01 (inactive)
same,fold change,[18]; [21],1.02
same,cell count,[18]; [22],5930 and 5790
same,cell count,[18]; [23],6340 and 5700
COP(=O)(OC)C(O)C(Cl)(Cl)Cl (stereo not drawn),survival,[1],17.5 (inactive)
same,parasite load remaining,[2],19.7% (inactive) and 127% (inactive)
same,viability,[2],48.9% and 90.6%
same,nuclear beta-catenin stimulation,[5]; at 10 µM,-1.9% (inactive)
same,nuclear beta-catenin stimulation,"[5]; stimulation, at 2 µM",0.4%
same,insulin secretion stimulation,[6],0.2% (inactive)
same,viability decrease,[7],2.4% (inactive)
same,tube area decrease,[8],5.8% (inactive)
same,GLP1 secretion stimulation,[9],-3.2% (inactive)
same,inhibition of viability,[10],-44.1% (inactive)
same,viability decrease (inhibition),[11],1.6% (inactive)
same,viability decrease (inhibition),[12],-13.3% (inactive)
same,red/green cell ratio (normalised),[17],0.95 (inactive)
same,normalised cell number,[17]; [19],0.96
same,normalised cell number,[17]; [20],0.91
same,fold change,[18]; stronger effect = lower value,0.918 (inactive)
same,fold change,[18]; [21],1.24
same,cell count,[18]; [22],8320
same,cell count,[18]; [23],9070
same,remaining NAD,[15],10 nM (inactive)
